Measurements: PubChem BioAssay AID1159580 (chemical genetic matrix, 2015)
Out of some 5,500 compounds screened, about 2,000 (36%) were called active. Another 18% or so got no clear call; they are omitted. Cut-off read from the data, not from the text of the source: active = normalized growth mostly below about 0.91 (no sharp cut-off); inconclusive = no clear call, values can overlap the other calls; inactive = mostly above about 0.92. This is one part of the list.

Experiment: chemical genetic growth profiling, strain panel (AID 1159580);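 note: tested at 20 µM; growth read once vehicle control cultures reached saturation at 30 °C; 1 = growth at the plate median or of vehicle wells; lower values mean less growth of the strain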
Conditions: growth OD

Measured: normalized growth

O=C(O)/C=C/c1ccc(O)c(O)c1
inactive: S. cerevisiae deletion strains, locus YJR043C, strain POL32, hits give low values 1.01 | S. cerevisiae deletion strains, locus YJR066W, strain TOR1, hits give low values 0.95 | S. cerevisiae deletion strains, locus YKL009W, strain mrt4, hits give low values 1.05 | S. cerevisiae deletion strains, locus YKL068W, hits give low values 1.01 | S. cerevisiae deletion strains, locus YKL085W, strain MDH1 (second series), hits give low values 1.02 | S. cerevisiae deletion strains, locus YKL085W, strain MDH1, hits give low values 1.02 | S. cerevisiae deletion strains, locus YKL160W, strain elf1, hits give low values 1 | S. cerevisiae deletion strains, locus YKL190W, strain CNB1, hits give low values 1.01 | S. cerevisiae deletion strains, locus YKR001C, strain vps1, hits give low values 1 | S. cerevisiae deletion strains, locus YKR026C, strain gcn3, hits give low values 1 | S. cerevisiae deletion strains, locus YKR091W, strain srl3, hits give low values 1 | S. cerevisiae deletion strains, locus YLL001W, strain dnm1, hits give low values 0.992 | S. cerevisiae deletion strains, locus YLL026W, hits give low values 0.992 | S. cerevisiae deletion strains, locus YLL041C, strain sdh2, hits give low values 1 | S. cerevisiae deletion strains, locus YLR027C, strain aat2, hits give low values 0.989 | S. cerevisiae deletion strains, locus YLR039C, strain RIC1, hits give low values 1.01 | S. cerevisiae deletion strains, locus YLR058C, strain SHM2, hits give low values 1.01 | S. cerevisiae deletion strains, locus YLR102C, strain apc9, hits give low values 1.01 | S. cerevisiae deletion strains, locus YLR113W, strain HOG1, hits give low values 0.985 | S. cerevisiae deletion strains, locus YLR221C, strain rsa3, hits give low values 1 | S. cerevisiae deletion strains, locus YLR258W, strain gsy2, hits give low values 0.999 | S. cerevisiae deletion strains, locus YLR262C, strain YPT6 (second series), hits give low values 0.993 | S. cerevisiae deletion strains, locus YLR262C, strain YPT6, hits give low values 0.998 | S. cerevisiae deletion strains, locus YLR268W, strain sec22, hits give low values 1.03 | S. cerevisiae deletion strains, locus YLR320W, strain mms22, hits give low values 1.02 | S. cerevisiae deletion strains, locus YLR330W, strain CHS5, hits give low values 1.02 | S. cerevisiae deletion strains, locus YLR342W, strain FKS1 (second series), hits give low values 1.07 | S. cerevisiae deletion strains, locus YLR342W, strain FKS1, hits give low values 1.01 | S. cerevisiae deletion strains, locus YLR357W, strain rsc2, hits give low values 1.01 | S. cerevisiae deletion strains, locus YLR370C, strain arc18, hits give low values 1 | S. cerevisiae deletion strains, locus YLR371W, strain rom2, hits give low values 1.01 | S. cerevisiae deletion strains, locus YLR384C, strain iki3, hits give low values 0.999 | S. cerevisiae deletion strains, locus YLR418C, strain cdc73, hits give low values 1.05 | S. cerevisiae deletion strains, locus YML016C, strain PPZ1, hits give low values 1.01 | S. cerevisiae deletion strains, locus YML032C, strain rad52, hits give low values 0.998 | S. cerevisiae deletion strains, locus YML120C, strain ndi1, hits give low values 1.01 | S. cerevisiae deletion strains, locus YML124C, strain tub3, hits give low values 1 | S. cerevisiae deletion strains, locus YMR058W, strain fet3, hits give low values 1.01 | S. cerevisiae deletion strains, locus YMR078C, strain ctf18, hits give low values 1.01 | S. cerevisiae deletion strains, locus YMR125W, strain sto1, hits give low values 1 | S. cerevisiae deletion strains, locus YMR129W, hits give low values 1 | S. cerevisiae deletion strains, locus YMR205C, strain PFK2, hits give low values 0.999 | S. cerevisiae deletion strains, locus YMR223W, strain ubp8, hits give low values 0.997 | S. cerevisiae deletion strains, locus YMR231W, strain pep5, hits give low values 0.98 | S. cerevisiae deletion strains, locus YMR307W, strain GAS1, hits give low values 1.04 | S. cerevisiae deletion strains, locus YNL067W, strain RPL9B, hits give low values 0.994 | S. cerevisiae deletion strains, locus YNL071W, strain lat1, hits give low values 1.01 | S. cerevisiae deletion strains, locus YNL153C, strain GIM3, hits give low values 0.999 | S. cerevisiae deletion strains, locus YNL175C, strain NOP13, hits give low values 1 | S. cerevisiae deletion strains, locus YNL183C, strain NPR1, hits give low values 0.971 | S. cerevisiae deletion strains, locus YNL197C, strain WHI3, hits give low values 1.01 | S. cerevisiae deletion strains, locus YNL209W, strain ssb2, hits give low values 0.998 | S. cerevisiae deletion strains, locus YNL224C, strain SQS1, hits give low values 0.997 | S. cerevisiae deletion strains, locus YNL233W, strain BNI4, hits give low values 1 | S. cerevisiae deletion strains, locus YNL248C, strain rpa49, hits give low values 1 | S. cerevisiae deletion strains, locus YNL250W, strain rad50, hits give low values 1 | S. cerevisiae deletion strains, locus YNL271C, strain bni1, hits give low values 0.998 | S. cerevisiae deletion strains, locus YNL298W, strain CLA4, hits give low values 0.98 | S. cerevisiae deletion strains, locus YNL307C, strain MCK1, hits give low values 1.01 | S. cerevisiae deletion strains, locus YNL322C, strain KRE1 (second series), hits give low values 0.998 | S. cerevisiae deletion strains, locus YNL322C, strain KRE1, hits give low values 1.02 | S. cerevisiae deletion strains, locus YNR049C, strain mso1, hits give low values 1.01 | S. cerevisiae deletion strains, locus YNR052C, strain pop2, hits give low values 0.993 | S. cerevisiae deletion strains, locus YOL012C, strain htz1 0.725 | S. cerevisiae deletion strains, locus YOL147C, strain pex11, hits give low values 1.01 | S. cerevisiae deletion strains, locus YOR001W, strain rrp6, hits give low values 1.02 | S. cerevisiae deletion strains, locus YOR061W, strain CKA2, hits give low values 1.02 | S. cerevisiae deletion strains, locus YOR069W, strain VPS5, hits give low values 1.01 | S. cerevisiae deletion strains, locus YOR070C, strain gyp1, hits give low values 0.972 | S. cerevisiae deletion strains, locus YOR080W, strain dia2, hits give low values 1 | S. cerevisiae deletion strains, locus YOR083W, strain WHI5 (second series), hits give low values 1.01 | S. cerevisiae deletion strains, locus YOR083W, strain WHI5, hits give low values 1 | S. cerevisiae deletion strains, locus YOR106W, strain vam3, hits give low values 1.04 | S. cerevisiae deletion strains, locus YOR136W, strain idh2, hits give low values 1.02 | S. cerevisiae deletion strains, locus YOR144C, strain elg1, hits give low values 1.01 | S. cerevisiae deletion strains, locus YOR184W, strain ser1, hits give low values 1 | S. cerevisiae deletion strains, locus YOR231W, strain MKK1, hits give low values 1.03 | S. cerevisiae deletion strains, locus YOR265W, strain rbl2, hits give low values 0.988 | S. cerevisiae deletion strains, locus YOR270C, strain vph1, hits give low values 1 | S. cerevisiae deletion strains, locus YOR290C, strain snf2, hits give low values 1.01 | S. cerevisiae deletion strains, locus YOR316C, strain cot1, hits give low values 1 | S. cerevisiae deletion strains, locus YPL051W, strain arl3, hits give low values 0.994 | S. cerevisiae deletion strains, locus YPL055C, strain LGE1, hits give low values 1.01 | S. cerevisiae deletion strains, locus YPL078C, strain atp4, hits give low values 1 | S. cerevisiae deletion strains, locus YPL106C, strain sse1, hits give low values 0.992 | S. cerevisiae deletion strains, locus YPL240C, strain hsp82, hits give low values 1 | S. cerevisiae deletion strains, locus YPL256C, strain CLN2, hits give low values 0.985 | S. cerevisiae deletion strains, locus YPR119W, strain clb2, hits give low values 1.01 | S. cerevisiae deletion strains, locus YPR141C, strain kar3, hits give low values 1.04 | S. cerevisiae deletion strains, locus YPR163C, strain tif3, hits give low values 1 | S. cerevisiae deletion strains, locus YPR167C, strain met16, hits give low values 1.02 | S. cerevisiae deletion strains, strain wtn01, hits give low values 1.04 | S. cerevisiae strains, strain wild type, hits give low values 1.01
